Measured values taken from PubChem BioAssay AID1159580 (chemical genetic matrix, 2015).
Hit rate of the full screen: of about 5,500 compounds, about 2,000 (36%) were called active. Roughly 18% stayed inconclusive and do not appear here. Cut-off read from the data, not from the text of the source: active = normalized growth mostly below about 0.91 (no sharp cut-off); inconclusive = no clear call, values can overlap the other calls; inactive = mostly above about 0.92. Some of the results follow.

Assay: chemical genetic growth profiling, strain panel (AID 1159580);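 note: tested at 20 µM; growth read once vehicle control cultures reached saturation at 30 °C; 1 = growth at the plate median or of vehicle wells; lower values mean less growth of the strain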
Settings: S. cerevisiae deletion strains, growth OD

Measured: normalized growth

N#CC(C#N)=C(SCc1c(Cl)cccc1Cl)SCc1c(Cl)cccc1Cl
inactive: locus YAR019C, strain CDC15, hits give low values 0.997 | locus YBL105C, strain PKC1, hits give low values 0.981 | locus YBR135W, strain CKS1, hits give low values 0.992 | locus YBR136W, strain MEC1, hits give low values 0.988 | locus YBR160W, strain CDC28, hits give low values 0.996 | locus YDL017W, strain CDC7, hits give low values 0.989 | locus YDL028C, strain MPS1, hits give low values 0.993 | locus YDL101C, strain DUN1, hits give low values 0.988 | locus YDL108W, strain KIN28, hits give low values 0.989 | locus YDL132W, strain cdc53, hits give low values 0.984 | locus YDL214C, strain PRR2, hits give low values 0.996 | locus YDR052C, strain DBF4, hits give low values 0.99 | locus YDR054C, strain cdc34, hits give low values 0.977 | locus YDR226W, strain ADK1, hits give low values 0.981 | locus YDR477W, strain SNF1, hits give low values 0.993 | locus YER123W, strain YCK3, hits give low values 0.999 | locus YER133W, strain GLC7, hits give low values 0.995 | locus YFL009W, strain cdc4, hits give low values 0.981 | locus YFL029C, strain CAK1, hits give low values 0.986 | locus YFR003C, strain YPI1, hits give low values 0.99 | locus YFR019W, strain FAB1, hits give low values 0.979 | locus YFR028C, strain CDC14, hits give low values 0.993 | locus YGR040W, strain KSS1, hits give low values 0.993 | locus YGR052W, strain FMP48, hits give low values 1.03 | locus YGR092W, strain DBF2, hits give low values 0.982 | locus YHR030C, strain SLT2, hits give low values 0.925 | locus YHR079C, strain IRE1, hits give low values 0.93 | locus YHR082C, strain KSP1, hits give low values 1.11 | locus YHR205W, strain SCH9, hits give low values 0.859 | locus YIL147C, strain SLN1, hits give low values 0.992 | locus YJL095W, strain BCK1, hits give low values 0.969 | locus YJL128C, strain PBS2, hits give low values 0.993 | locus YJL157C, strain FAR1, hits give low values 0.989 | locus YJR016C, strain ILV3, hits give low values 0.991 | locus YJR066W, strain TOR1 (second series), hits give low values 1 | locus YJR066W, strain TOR1, hits give low values 1.09 | locus YKL048C, strain ELM1, hits give low values 0.954 | locus YKL067W, strain YNK1, hits give low values 0.995 | locus YKL101W, strain HSL1, hits give low values 0.981 | locus YKL193C, strain SDS22, hits give low values 0.987 | locus YKL203C, strain TOR2, hits give low values 1.08 | locus YLR113W, strain HOG1, hits give low values 0.95 | locus YLR133W, strain CKI1, hits give low values 0.991 | locus YLR403W, strain SFP1, hits give low values 0.937 | locus YML070W, strain DAK1, hits give low values 0.998 | locus YMR001C, strain CDC5, hits give low values 0.985 | locus YMR205C, strain PFK2 (second series), hits give low values 0.996 | locus YMR277W, strain FCP1, hits give low values 0.994 | locus YNL006W, strain LST8, hits give low values 0.997 | locus YNL020C, strain ARK1, hits give low values 0.987 | locus YNL161W, strain CBK1, hits give low values 0.983 | locus YNL183C, strain NPR1, hits give low values 1.1 | locus YNL207W, strain RIO2, hits give low values 0.987 | locus YNL222W, strain SSU72, hits give low values 0.987 | locus YNL307C, strain MCK1 (second series), hits give low values 0.989 | locus YOL078W, strain AVO1, hits give low values 0.993 | locus YOL136C, strain PFK27, hits give low values 0.988 | locus YOR061W, strain CKA2, hits give low values 0.995 | locus YOR119C, strain RIO1, hits give low values 1.08 | locus YOR231W, strain MKK1, hits give low values 1.01 | locus YOR329C, strain SCD5, hits give low values 0.986 | locus YPL031C, strain PHO85, hits give low values 0.989 | locus YPL153C, strain RAD53, hits give low values 1.01 | locus YPL204W, strain HRR25, hits give low values 1 | locus YPL209C, strain IPL1, hits give low values 0.987 | locus YPL256C, strain CLN2, hits give low values 0.946 | locus YPR025C, strain CCL1, hits give low values 0.996 | locus YPR106W, strain ISR1, hits give low values 0.998 | locus YPR111W, strain DBF20, hits give low values 0.988 | strain NNK1, hits give low values 0.996 | strain TSCII, hits give low values 0.993
